Records with an inconclusive call do not appear. A call without a number means that no potency is given here. Unmarked numbers belong to inactive results. Calls of active or inactive are those of the source. The call rests on the fitted dose curve; in most records, active means well fitted cell-killing curve with a large enough effect; inconclusive means small, poorly fitted or top-dose-only effect, or effect the other way; inactive means no such curve, though single readings can be large or run the other way.
Key:
[1] = Viability qHTS for spleen associated tyrosine kinase inhibitor (SYKi) naive MV4-11 cells (AID 1963823); further: nearly all actives have a fitted effect of over 40% in size
How it was run: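 SYKi-naive MV4-11 AML cells, 500 per well, were exposed to library compounds for 72 hr at 37 C, 5% CO2. Viability was then read by CellTiter-Glo luminescence after 10 min at room temperature.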

[2] = Viability qHTS for spleen associated tyrosine kinase inhibitor (SYKi) drug resistant MV4-11 cells (AID 1963824); further: nearly all actives have a fitted effect of over 35% in size
How it was run: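 SYK inhibitor-resistant MV4-11 AML cells, 500 per well, added to predispensed compounds and incubated 72 hr at 37 C, 5% CO2. Viability measured by CellTiter-Glo luminescence after 10 min at room temperature.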
Potency means the concentration at half of the fitted maximal effect.

Row | SMILES | Potency [1] | Potency [2] | viability (% of control) [1] | viability, % of control [2]
1 | OC[C@H]1O[C@@H](OC[C@H]2O[C@@H](OCc3ccccc3)[C@H](O)[C@@H](O)[C@@H]2O)[C@H](O)[C@@H](O)[C@@H]1O | inactive | inactive |  | 
2 | CC(=O)N(O)CCCCCN1C(=O)CCC1=O | inactive | inactive |  | 
3 | COc1cc(CO)ccc1O[C@@H]1O[C@H](CO)[C@@H](O)[C@H](O)[C@H]1O | inactive | inactive |  | 
4 | CC(NCCC(c1ccccc1)c1ccccc1)c1ccccc1 (centres undefined) | 13300 nM (active) | 10600 nM (active) |  | 
5 | CC(C)C1CCC(CO)=CC1/C=C(\CO)C(=O)OCC1(O)CCC(C(C)C)C2C=C(C(=O)O)COC(=O)C21 (centres undefined) | inactive | inactive |  | 
6 | CCn1cc(C2=NOC(C(=O)Nc3c(C)n(C)n(-c4ccccc4)c3=O)C2)c(C)n1 (centres undefined) | inactive | inactive |  | 
7 | O=C(OCC1OC(Oc2ccc(O)cc2COC(=O)C2(O)C(O)CCC(=O)C2OC(=O)C2C=CCC2)C(OC(=O)C2C=CCC2)C(O)C1O)C1C=CCC1 (centres undefined) | inactive | inactive |  | 
8 | CCOc1cn(-c2ccc(F)cc2C)nc1C(=O)Nc1ccc(Oc2ccnc3cc(OC)c(OC)cc23)c(F)c1 | 259 nM (active) | 651 nM (active) |  | 
9 | CC(C)CC1NC(=O)C(C)NC(=O)C(CC(C)C)OC(=O)CCCNC1=O (centres undefined) | inactive | inactive |  | 
10 | CC1C(=O)OCC2=CC[N+]3([O-])CCC(OC(=O)C(C)(O)C1(C)O)C23 (centres undefined) | inactive | inactive |  | 
11 | NC(=O)[C@H](Cc1ccccc1)NC(=O)[C@H](CCCN=C(N)N)NC(=O)C12CC3CC(CC(C3)C1)C2 |  |  | 88.8% [at 9.25 µM] | 78% [at 9.25 µM]
12 | C[C@@H]1O[C@@H](O[C@@H]2[C@@H](O)[C@@H](O)[C@H](O[C@@H]3[C@@H](O)[C@@H](O[C@]4(CO)O[C@H](CO)[C@@H](O)[C@@H]4OC(=O)/C=C/c4ccc(O)cc4)O[C@H](CO)[C@H]3OC(=O)/C=C/c3ccc(O)cc3)O[C@H]2C)[C@H](O)[C@H](O)[C@H]1O |  |  | 81.6% [at 9.25 µM] | 117% [at 9.25 µM]
13 | O=C(Nc1ccc(Cl)cc1)C1CCCN(C(=O)c2cccc(-c3ccco3)c2)C1 (centres undefined) | 8200 nM (active) | 8200 nM (active) |  | 
14 | O=Nc1c2[nH]c3ccccc3nc-2c2ccccc12 | 5800 nM (active) | 10300 nM (active) |  | 
15 | COc1c2c(c(C)c3c1C(=O)OC3)OC1(C)CC(O)C3(O)C(C)(C)OC(=O)CCC3(C)C1C2 (centres undefined) | inactive | inactive |  | 
16 | NC(=O)c1cccc(-c2cc(O)cc(OC(=O)NC3CCCCC3)c2)c1 | inactive | inactive |  | 
17 | CC(C)(C)NC(=O)[C@@H]1CN(Cc2cccnc2)CCN1C[C@@H](O)C[C@@H](Cc1ccccc1)C(=O)N[C@H]1c2ccccc2C[C@H]1O | inactive | inactive |  | 
18 | c1nc(NCC2CCOC2)c2cc(-c3ccc4c(c3)OCO4)ccc2n1 (centres undefined) | 20600 nM (active) | 18400 nM (active) |  | 
19 | COc1cc(C2c3cc(O)c(OC)cc3CC(CO)C2CO)ccc1O (centres undefined) | inactive | inactive |  | 
20 | O=C(OC1C=C(CO)C2C(OC3OC(CO)C(O)C(O)C3O)OC=CC12)c1ccc(O)cc1 (centres undefined) | inactive | inactive |  | 
21 | COC(=O)[C@@H](O)[C@H]1[C@@]2(C)CC3(O)[C@@H](C(=O)[C@H]2O)[C@]24O[C@]25CC(=O)O[C@@H](c2ccoc2)[C@]5(C)CCC4[C@]13C (some centres undefined) | inactive | inactive |  | 
22 | C[C@@H]1CCC2C(C)(C)[C@H](O)CC[C@]2(C)[C@@]12Cc1c(O)cc3c(c1O2)CNC3=O (some centres undefined) | inactive | inactive |  | 
23 | CCNC(=O)Nc1ccc(-c2nc3c(c(N4CCOC[C@@H]4C)n2)CCN(C2COC2)C3)cc1 | 934 nM (active) | 1860 nM (active) |  | 
24 | CC1CCC2C(C(=O)O)=CC3(O)CC(C)(C)CC123 (centres undefined) | inactive | inactive |  | 
25 | C=CC(=O)N1CCC[C@@H](n2nc(-c3cccc(C(=O)Nc4ccc(C(C)C)c(C)c4)c3)c3c(N)ncnc32)C1 | 1460 nM (active) | 2310 nM (active) |  | 
26 | CCOC(=O)c1cccc(CNc2ccc(N(C)C(=O)Nc3ccccc3)cc2)c1 | 18400 nM (active) | 11600 nM (active) |  | 

Row | SMILES | Potency [1] | Potency [2] | viability (% of control) [1] | viability, % of control [2]
27 | CCCCCc1ccc(/C=C/[C@H](O)[C@@H](CO)NC)cc1 | 11600 nM (active) | 20600 nM (active) |  | 
28 | COc1ccc(C(=O)OC2C3C=COC(OC4OC(CO)C(O)C(O)C4O)C3C3(CO)OC23)cc1OC (centres undefined) | inactive | inactive |  | 
29 | Oc1cccc(Nc2ccnc3[nH]c4ccccc4c23)c1 | 1840 nM (active) | 2310 nM (active) |  | 
30 | CC1(C)CC[C@]2(C(=O)O[C@@H]3O[C@H](CO)[C@@H](O)[C@H](O)[C@H]3O)CC[C@]3(C)C(=CCC4[C@@]5(C)C[C@H](O)[C@H](O[C@@H]6O[C@H](C(=O)O)[C@@H](O)[C@H](O)[C@H]6O)[C@@](C)(CO)C5CC[C@]43C)C2C1 (some centres undefined) |  |  | 24.2% [at 9.25 µM] | 20.7% [at 9.25 µM]
31 | C=C(C(=O)O)C1CC(O)C2(C)CCCC(C)(O)C2C1 (centres undefined) | inactive | inactive |  | 
32 | Cc1cc(Nc2cc(C)c(C#N)c(NC(C)CCCC(C)(C)O)n2)n[nH]1 (centres undefined) | 259 nM (active) | 411 nM (active) |  | 
33 | CC(/C=C/[C@]1(O)[C@@]2(C)CO[C@@]1(C)C[C@@H](O)C2)=C\C(=O)O[C@@H]1O[C@H](CO)[C@@H](O)[C@H](O)[C@H]1O | inactive | inactive |  | 
34 | C=C[C@@]12COC(=O)C(=C)C1[C@@H](O)[C@H](C(=C)C(=O)OC)[C@@H](OC(=O)C(=C)CO)C2 (some centres undefined) | 1780 nM (active) | 1590 nM (active) |  | 
35 | C=C1C2(CCC(=O)OC2(C)C)CC(OC(=O)/C(C)=C/C)C2(C)C13OC14C(=O)OC(C)(C(=O)C12C(=O)OC4C)C3OC(C)=O (centres undefined) | inactive | inactive |  | 
36 | NC1CCC(Nc2cc(-c3cccc(NCc4cccc(F)c4)n3)c(Cl)cn2)CC1 (centres undefined) | 146 nM (active) | 116 nM (active) |  | 
37 | O=C(O)/C=C/c1ccc2occc2c1O[C@@H]1O[C@H](CO)[C@@H](O)[C@H](O)[C@H]1O | inactive | inactive |  | 
38 | C=C(C)C1CCC2(C(=O)OC3OC(COC4OC(CO)C(O)C(O)C4O)C(OC4OC(C)C(O)C(O)C4O)C(O)C3O)CCC3(C(=O)O)C(CCC4C5(C)CCC(=O)C(C)(C)C5CCC43C)C12 (centres undefined) |  |  | 84.8% [at 9.25 µM] | 91.7% [at 9.25 µM]
39 | O=C(CCc1ccccc1)c1c(O)c([C@@H]2O[C@H](CO)[C@@H](O)[C@H](O)[C@H]2O)c(O)c([C@@H]2O[C@H](CO)[C@@H](O)[C@H](O)[C@H]2O)c1O | inactive | inactive |  | 
40 | CC1(C)CC[C@]2(C(=O)O[C@@H]3O[C@H](CO)[C@@H](O)[C@H](O)[C@H]3O)CC[C@]3(C)C(=CCC4[C@@]5(C)CC[C@H](O[C@@H]6O[C@H](C(=O)O)[C@@H](O)[C@H](O)[C@H]6O)[C@@](C)(CO)C5CC[C@]43C)C2C1 (some centres undefined) |  |  | 98% [at 9.25 µM] | 100% [at 9.25 µM]
41 | CCN1CCN(Cc2ccc(-c3cc4c(NC(C)c5ccccc5)ncnc4[nH]3)cc2)CC1 (centres undefined) | 920 nM (active) | 1300 nM (active) |  | 
42 | Nc1nc(N)c2nc(-c3cccc(O)c3)cnc2n1 | 1840 nM (active) | 2060 nM (active) |  | 
43 | COc1cc(C)c(C(=O)O[C@@H]2[C@H](O)[C@@H](CO)O[C@H]2n2ccc(=O)[nH]c2=O)c(OC)c1 | inactive | inactive |  | 
44 | COC(=O)[C@@]1(C)CC[C@]2(C(=O)O[C@@H]3O[C@H](CO)[C@@H](O)[C@H](O)[C@H]3O)CC[C@]3(C)C(=CCC4[C@@]5(C)CC[C@H](O[C@@H]6O[C@H](C(=O)O)[C@@H](O)[C@H](O)[C@H]6O)C(C)(C)C5CC[C@]43C)[C@@H]2C1 (some centres undefined) |  |  | 68.6% [at 9.25 µM] | 81.9% [at 9.25 µM]
45 | C[C@]1(OC(=O)/C=C/c2ccccc2)C[C@@H](O)[C@]2(O)C=CO[C@@H](O[C@@H]3O[C@H](CO)[C@@H](O)[C@H](O)[C@H]3O)[C@@H]21 | inactive | inactive |  | 
46 | O=C(OC[C@H]1O[C@H](O[C@]2(CO)O[C@H](CO)[C@@H](O)[C@@H]2O)[C@H](O)[C@@H](O)[C@@H]1O)c1ccc(O)cc1 | inactive | inactive |  | 
47 | C[S+](CC[C@H](N)C(=O)[O-])C[C@H]1O[C@@H](n2cnc3c(N)ncnc32)[C@H](O)[C@@H]1O (some centres undefined) | inactive | inactive |  | 
48 | CC1(CO)CC[C@]2(C(=O)O[C@@H]3O[C@H](CO)[C@@H](O)[C@H](O)[C@H]3O)CC[C@]3(C)C(=CCC4[C@@]5(C)C[C@H](O)[C@H](O[C@@H]6OC[C@@H](O)[C@H](O)[C@H]6O)[C@@](C)(CO)C5CC[C@]43C)C2C1 (some centres undefined) |  |  | 88.9% [at 9.25 µM] | 101% [at 9.25 µM]
49 | COc1cc(/C=C/C(=O)O[C@H]2[C@H](OC(=O)/C=C/c3cc(OC)c(O)c(OC)c3)O[C@H](CO[C@@H]3O[C@H](CO)[C@@H](O)[C@H](O)[C@H]3O)[C@@H](O)[C@@H]2O)ccc1O | inactive | inactive |  | 
50 | O=S(c1cc(Cl)cc(Cl)c1O)c1cc(Cl)cc(Cl)c1O | inactive | inactive |  | 
51 | CC(=O)O[C@@H]1[C@@H](O)[C@H](C)O[C@@H](O[C@H]2[C@@H]3C=CO[C@@H](O[C@@H]4O[C@H](CO)[C@@H](O)[C@H](O)[C@H]4O)[C@@H]3[C@@]3(CO)O[C@@H]23)[C@@H]1OC(=O)/C=C/c1ccccc1 | inactive | inactive |  | 
52 | C[C@@H]1O[C@@H](O[C@H]2[C@H](O)[C@@H](O[C@@H]3O[C@H](CO)[C@@H](O)[C@H](O[C@@H]4O[C@H](CO)[C@@H](O)[C@H](O)[C@H]4O)[C@H]3O)[C@H](O[C@H]3CC[C@@]4(C)C(=CC[C@@H]5C4CC[C@@]4(C)C5C[C@@H]5OC6(CC[C@@](C)(CO[C@@H]7O[C@H](CO)[C@@H](O)[C@H](O)[C@H]7O)O6)[C@@H](C)[C@@H]54)C3)O[C@@H]2CO)[C@H](O)[C@H](O)[C@H]1OC1OC(CO)C(O)C(O)C1O (some centres undefined) |  |  | 77.4% [at 9.25 µM] | 109% [at 9.25 µM]
